Hit rate of the full screen: of about 310,000 compounds, about 3,900 (1.3%) were called active.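 Rule for the calls: active = calcium-response B-score plate-corrected more than 3 library SD below zero, starting fluorescence within 5 deviations, no agonist response on first addition; inactive = the rest.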 This excerpt belongs to a sample that is enriched for actives.

Mas-related G-protein coupled receptor member X1 (Homo sapiens), sequence (Q96LB2 whole entry, looked up): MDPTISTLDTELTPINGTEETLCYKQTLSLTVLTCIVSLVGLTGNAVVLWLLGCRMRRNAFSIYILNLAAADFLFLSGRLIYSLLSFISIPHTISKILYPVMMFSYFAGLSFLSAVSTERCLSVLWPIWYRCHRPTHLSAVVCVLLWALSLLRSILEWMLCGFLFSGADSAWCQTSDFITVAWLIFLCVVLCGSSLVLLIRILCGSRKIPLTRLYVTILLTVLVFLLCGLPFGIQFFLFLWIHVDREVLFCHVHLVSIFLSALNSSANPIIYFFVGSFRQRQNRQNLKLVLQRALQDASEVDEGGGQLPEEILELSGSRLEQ

The experiment has as its target Mas-related G-protein coupled receptor member X1 (Homo sapiens) (UniProt Q96LB2). The experiment is described as follows: antagonists of human MrgX1 receptor, primary screen, HEK293 cells, Fluo-4 calcium flux (AID 588676).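 For B-score: peak minus trough fluorescence over baseline after final BAM8-22 challenge near maximal dose.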 As to conditions: Fluo-4, BAM8-22 antagonism, at 10 µM; hits give low values. (In general: Calcium flux is commonly read through the fluorescence of an indicator in the cells.)
Take `COc1cccc(-c2cccc(NC(=O)C3CCN(C4CCC4)CC3)c2)c1`: the B-score entry is “inactive”. In the case of `Cc1cccc(N2CCN(C(=O)/C=C/c3ccco3)CC2)c1C`, the B-score result is “inactive”. On to `O=C(/C=C/c1ccc(Cl)cc1Cl)NCc1ccco1`, for which the B-score entry is “inactive”. Take `Cc1cc(NC(=O)/C=C/C(=O)N(c2ccccc2C)C(C(=O)NC2CCCC2)c2ccc(F)cc2)no1` (stereo not given): the B-score result is “inactive”. `COc1ccc(S(=O)(=O)N2CCCC2)c(C)c1C`: the B-score entry was “inactive”. Turning to `CCCC(=O)Nc1ccc2c(c1)nc(CCNC(=O)c1ccco1)n2C`, the B-score result was “inactive”. `COC(=O)c1ccc(NC(=O)CSc2nncn2-c2cccnc2)cc1`: the B-score result is “inactive”.

`O=C(NC(C(=O)NCCN1CCOCC1)C12CC3CC(CC(C3)C1)C2)C1CCCCC1` (stereo not given): the B-score result was “inactive”.

Take `O=C(/C(=C/c1cccc(Cl)c1)c1nc2ccccc2[nH]1)c1ccccc1`: the B-score entry was “inactive”.

Turning to `CCOc1ccc(CCNC(=O)COC(=O)c2ccc(F)c(S(=O)(=O)N3CCOCC3)c2)cc1OCC`, the B-score was -5.64 (active). For `CC(C)NC(=S)Nc1cccc2cnccc12`, the B-score was -4.98 (active). Regarding `CCc1cc2c(SCC(=O)Nc3ncc(Cl)c(C)c3Cl)ncnc2s1`, the B-score is -4.97 (active). For `CC(Nc1nc(C(F)(F)F)nc2ccccc12)c1cccs1` (stereo not given), the B-score entry was “inactive”. The value for `Cc1cc2oc(=O)cc(CN3CCN(S(=O)(=O)c4cccs4)CC3)c2cc1C(C)C` was “inactive”; that for `COc1ccc(C(=O)NCc2nnc(SCCOc3ccccc3)n2C)cc1` was -8.04 (active). The value for `O=C(Nc1ccc(Br)cc1)c1cc(S(=O)(=O)Nc2ccccn2)ccc1Cl` was “inactive”; that for `CC(C)(C)n1c(=O)[nH]c2c(c1=O)CCC2` was -7.85 (active). The entry for `CN1CCC(=O)N([C@H](CO)Cc2ccccc2)CC1` is “inactive”; for `Cc1cccc(N2CCN(C(=O)C3CCN(S(=O)(=O)c4cnc[nH]4)CC3)CC2)c1C` it is “inactive”. In the case of `Nc1nc(-c2sc3nc4c(cc3c2N)CCCC4)nc(N2CCOCC2)n1`, the B-score result was “inactive”. Turning to `NC(=O)C1(C(N)=O)OC1c1ccc(Cl)cc1Cl` (stereo not given), the B-score result was “inactive”. As to `OCC1(Cc2ccccc2C(F)(F)F)CCN(Cc2ccncc2)CC1`, the B-score entry was “inactive”. For the compound `CS(=O)(=O)Nc1ccccc1N=C(c1ccccc1)c1ccccc1`, the B-score entry was “inactive”.

Turning to `O=C(Cc1ccccc1)Nc1c(C(=O)N2CCCCCC2)cnn1-c1ccccc1`, the B-score entry was “inactive”.

On to `COc1ccc(C(=O)NCc2nnc(SCC(=O)NC3=NCCS3)n2C)cc1`, for which the B-score entry is “inactive”.
